The list is not random: actives were taken first. Their share in the collection is about 1.1%.
NR2F2 inh = NR2F2 transcriptional activity inhibitors, primary screen, cell-based, luciferase reporter, HEK293T, luminescence; COUP transcription factor 2 (Homo sapiens), P24468; HEK293T NGFI-A luciferase reporter; inhibition, % at 8.6 µM; actives 0.7% (n = 370,000); AID 686940, 2013;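 active means inhibition above a per-plate cutoff, mean inhibition of test wells between control levels plus 3 SD, cut at about 38% in these data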;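 further: cells cotransfected with COUP-TFII expression vector driving the NGFI-A reporter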
NCOA1 inh = SRC1 coactivator transcriptional activity inhibitors, primary screen, cell-based, luminescence; actives 0.12% (n = 360,000); inhibition, % at 3.6 µM; HEK293 GAL4-SRC1 luciferase reporter;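 active means inhibition above the campaign mean plus 3 SD, with each screening campaign given its own cutoff, cut at about 60% in these data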
GalR3 antagonist = GalR3 antagonists in HEK293 cells, primary screen, cell-based, fluorescence readout; Galanin receptor type 3 (Homo sapiens), O60755; HEK293 GalR3-CNG cAMP membrane potential fluorescence; galR3 body fused to GalR1 C-terminus; inhibition, % at 3 µM; actives 0.44% (n = 360,000); AID 651719, 2012;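 active means inhibition above the screen-wide average plus 3 SD, cut at about 13% in these data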;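 further: forskolin and galanin both at EC90 stimulate the cells; cAMP rise reported by CNG channel membrane potential dye signal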
NCOA2 inhibitor = inhibition of GAL4-SRC2 driven luciferase reporter, primary screen, SRC2 inhibitor project, cell-based, luminescence; HEK293 GAL4-SRC2 luciferase reporter; actives 0.17% (n = 370,000); Nuclear receptor coactivator 2 (Homo sapiens), Q15596; inhibition, % at 9 µM; AID 651957, 2012;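 active means inhibition above the mean inhibition of all tested compounds plus 3 SD, set per campaign, cut at about 52% in these data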
NR5A2 inv ag = LRH-1 (NR5A2) inverse agonists, primary screen, cell-based, luminescence, HEK293T, StAR-luciferase reporter; Nuclear receptor subfamily 5 group A member 2 (Homo sapiens), O00482; LRH-1 transfected, 24 h; inhibition, % at 3.6 µM; actives 0.13% (n = 360,000);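 active means inhibition above the mean inhibition of all tested compounds plus 3 SD, cut at about 73% in these data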
Target sequence (O00482 whole entry, looked up): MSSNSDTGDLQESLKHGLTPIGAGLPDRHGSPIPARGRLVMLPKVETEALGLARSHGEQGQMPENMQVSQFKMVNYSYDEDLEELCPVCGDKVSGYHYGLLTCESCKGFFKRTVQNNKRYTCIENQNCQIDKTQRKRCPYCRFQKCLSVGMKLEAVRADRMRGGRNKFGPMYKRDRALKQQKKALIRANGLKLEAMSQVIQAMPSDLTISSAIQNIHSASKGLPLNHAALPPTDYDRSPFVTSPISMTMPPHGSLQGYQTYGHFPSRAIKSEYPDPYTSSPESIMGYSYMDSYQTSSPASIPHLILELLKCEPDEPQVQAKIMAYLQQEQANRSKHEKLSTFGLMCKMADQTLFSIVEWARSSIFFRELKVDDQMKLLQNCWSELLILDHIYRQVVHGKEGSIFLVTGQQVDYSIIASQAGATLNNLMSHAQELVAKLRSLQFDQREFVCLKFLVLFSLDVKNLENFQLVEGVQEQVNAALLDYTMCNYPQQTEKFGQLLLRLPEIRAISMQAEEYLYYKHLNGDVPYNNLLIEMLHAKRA
SRC3 inh = SRC3 coactivator transcriptional activity inhibitors, primary screen, cell-based, luminescence | actives 0.17% (n = 360,000) | AID 588352, 2011 | HEK293 GAL4-SRC3 luciferase reporter | inhibition, % at 3.6 µM | Nuclear receptor coactivator 3 (Homo sapiens), Q9Y6Q9;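 active means inhibition above a per-campaign cutoff, the mean of all compounds plus 3 SD, cut at about 60% in these data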;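 further: higher means less SRC3-driven luciferase light from the GAL4 reporter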
GalR3 antag conf = GalR3 antagonist hit confirmation, cell-based, fluorescence, triplicate. shares compounds with GalR3 antagonist. HEK293 GalR3 CNG cAMP biosensor, membrane potential fluorescence; galR3 fused to GalR1 carboxy tail; challenged with forskolin and galanin at EC90. inhibition, % at 3 µM. actives 59% (n = 1,600). AID 652245, 2013;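 active means inhibition above the primary screen's cutoff, the mean inhibition of all screened compounds plus 3 SD, cut at about 13% in these data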
CNG parental = nonspecific cAMP agonists in parental HEK-CNG cells, counter-screen for GalR3 antagonist project, cell-based, fluorescence, high throughput | AID 652268, 2013 | HEK293-CNG parental cells, cAMP membrane potential fluorescence; normalised: DMSO wells 0%, forskolin wells 100% | activation, % at 3 µM | actives 10% (n = 1,600) | shares compounds with GalR3 antagonist; in the data active means activation above about 1.3%
Gal4-VP16 ctr = Gal4-VP16 luciferase reporter inhibitors, counter-screen for COUP-TFII antagonist project, cell-based, luminescence, HEK293; shares compounds with NR2F2 inh; inhibition, % at 8.5 µM; actives 25% (n = 2,500); in the data active means inhibition above about 13%
NR2F2 inh conf = NR2F2 transcriptional activity inhibitors, confirmation, cell-based, luciferase reporter, HEK293, triplicate; shares compounds with NR2F2 inh; HEK293 NGFI-A luciferase reporter, luminescence; inhibition, % at 8.5 µM; actives 45% (n = 2,500);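 active means mean inhibition over three repeats above a set limit taken from the earlier primary screen, cut at about 38% in these data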
Of the large screens only hits and unclear results are named; the others gave an inactive call (follow-up assays come after a bar, where shown).

Cc1nc(Nc2ncc(C(=O)Nc3c(C)cccc3Cl)s2)cc(N2CCN(CCO)CC2)n1	NR2F2 inh 39.0 (no result: NCOA1 inh, GalR3 antagonist, NR5A2 inv ag, SRC3 inh) | Gal4-VP16 ctr inactive | NR2F2 inh conf inactive
CN[C@H]1C[C@H]2c3cc(-c4ccc5c(c4)OCO5)ccc3CCN2C[C@H]1[C@H](C)O	none (no result: NCOA1 inh, GalR3 antagonist, NR5A2 inv ag, SRC3 inh)
Cc1ccc(NC(=O)COc2ccc(N(C)C(=O)C(C)(C)C)cc2)cc1S(=O)(=O)N1CCCCC1	NR2F2 inh 74.3, GalR3 antagonist 93.2 | GalR3 antag conf 105.3 | CNG parental inactive | Gal4-VP16 ctr inactive | NR2F2 inh conf 53.9
O=C(OCCN1C(=O)c2ccccc2C1=O)c1cc(S(=O)(=O)N2CCOCC2)ccc1Cl	none
Cc1ccccc1CCNC(=O)c1ccc(Cl)c(S(=O)(=O)N2CC(C)OC(C)C2)c1 (stereo not drawn)	NR2F2 inh 67, GalR3 antagonist 107 | GalR3 antag conf 92 | CNG parental inactive | Gal4-VP16 ctr inactive | NR2F2 inh conf inactive
CCN(CC)S(=O)(=O)c1cccc(NC(=O)COC(=O)c2[nH]c(C)c(C(C)=O)c2C)c1	NR2F2 inh 62.5, GalR3 antagonist 28.3 | GalR3 antag conf 97.3 | CNG parental inactive | Gal4-VP16 ctr inactive | NR2F2 inh conf 60.3
CCSc1ccc(-c2ccc(C)cc2)nn1	none
Nc1nc2c(ncn2[C@@H]2O[C@H](C(=O)N[C@H](Cc3ccccc3)C(=O)O)[C@@H](O)[C@H]2O)c(=O)[nH]1	none (no result: NCOA1 inh, NR5A2 inv ag, SRC3 inh)
Cc1ccc(-c2cc(-c3ccccc3)[nH]c(=S)c2C#N)cc1	none
O=C(c1cc(COc2cccc3cnccc23)on1)N1CCCC(CCCO)C1 (stereo not drawn)	NR2F2 inh 70.6, GalR3 antagonist 96.8 | GalR3 antag conf 104.0 | CNG parental inactive | Gal4-VP16 ctr inactive | NR2F2 inh conf 76.4
O=C(NCc1cccnc1)O[C@H]1CC[C@@]23CCCN2C(=O)CCC[C@H]3C1	none (no result: NCOA1 inh, GalR3 antagonist, NCOA2 inhibitor, NR5A2 inv ag, SRC3 inh)
C=CCN1C(=O)[C@@H](CC(=O)NCc2cccc(C(F)(F)F)c2)[C@]2(C(=O)OC)CCCCC=C12	none (no result: NCOA1 inh, GalR3 antagonist, NR5A2 inv ag, SRC3 inh)
O=C(OC12CCCN(C1)/C(=C/c1cccnc1)C2)C1CCCCC1 (stereo not drawn)	none (no result: NCOA1 inh, GalR3 antagonist, NR5A2 inv ag, SRC3 inh)
Cc1cc(C(=O)Nc2ccccc2)c(C)o1	none
COc1ccccc1CNc1ncnc2sccc12	NR2F2 inh 61.6, GalR3 antagonist 76.5 | GalR3 antag conf 103.6 | CNG parental inactive | Gal4-VP16 ctr inactive | NR2F2 inh conf 53.0
CCCCN(CC)c1nc(-c2ccncc2)nc2ccccc12	none
COC(C[C@H]1O[C@H]1[C@H](O)[C@H](C)OCc1ccccc1)OC	none (no result: GalR3 antagonist) | GalR3 antag conf inactive | CNG parental inactive
COc1ccc(CN2CCC(C(=O)Nc3ccc(Oc4ccccc4)nc3)CC2)cc1F	NR2F2 inh 47.8, GalR3 antagonist 62.4 | GalR3 antag conf 101.2 | CNG parental inactive | Gal4-VP16 ctr inactive | NR2F2 inh conf inactive
COc1cccc(CNc2nc3cc(-c4ccccc4)sc3c(=O)n2C)c1OC	none
C[C@@H]1CN([C@H](C)CO)C(=O)c2cc(NS(=O)(=O)c3ccccc3)ccc2O[C@@H](C)CCCCO[C@@H]1CN(C)Cc1ccc(Cl)c(Cl)c1	none (no result: NCOA1 inh, NR5A2 inv ag, SRC3 inh)
O=C(N/N=C(\c1ccccc1)c1cccnc1)c1cccc(F)c1	GalR3 antagonist 42.3 | GalR3 antag conf 38.0 | CNG parental inactive
Fc1ccc(NC(=S)NNc2ncc(C(F)(F)F)cc2Cl)c(F)c1	NR2F2 inh 57.5, GalR3 antagonist 91.9 | GalR3 antag conf 97.1 | CNG parental inactive | Gal4-VP16 ctr 19.6 | NR2F2 inh conf inactive
CCc1nc2ccccc2c(C(=O)OCC(=O)Nc2cccc(S(=O)(=O)NC3=NCCCCC3)c2)c1C	NR2F2 inh 64.3, GalR3 antagonist 13.9 | GalR3 antag conf inactive | CNG parental inactive | Gal4-VP16 ctr inactive | NR2F2 inh conf inactive
CCC(O)(c1ccc(NC(=O)OC(C)(C)C)cc1)c1cc(OC)cc(OC)c1 (stereo not drawn)	none (no result: NCOA1 inh, GalR3 antagonist, NR5A2 inv ag, SRC3 inh)
c1ccc2c(c1)OCC(CNc1ncnc3sccc13)O2 (stereo not drawn)	NR2F2 inh 77.9, GalR3 antagonist 97.1 | GalR3 antag conf 104.8 | CNG parental inactive | Gal4-VP16 ctr inactive | NR2F2 inh conf 57.9
Cc1cc(C)c(C(=O)/C=C/c2ccc3c(c2)OCO3)c(=O)[nH]1	none
Cc1ccc(C(=O)Nc2cnc3ccccc3c2)cc1	NR2F2 inh 71, NCOA2 inhibitor 72 | Gal4-VP16 ctr 24 | NR2F2 inh conf 48
Cc1nnsc1C(=O)NC1CCCc2c1cnn2-c1ccc(C(C)(C)C)cc1 (stereo not drawn)	NR2F2 inh 65, GalR3 antagonist 108 | GalR3 antag conf 111 | CNG parental inactive | Gal4-VP16 ctr inactive | NR2F2 inh conf 66
COCCN1CCN(C(=O)c2ccc3nc(Cc4ccc(OC)c(OC)c4)oc3c2)CC1	NR2F2 inh 49.3, GalR3 antagonist 87.5 | GalR3 antag conf 48.0 | CNG parental inactive | Gal4-VP16 ctr inactive | NR2F2 inh conf 48.5
Cc1cc(C)n(CC(=O)NNC(=O)COc2ccc(Cl)cc2Cl)n1	none
COc1ccc(CN(C)c2ccc(S(=O)(=O)N3CCN(C)CC3)cc2[N+](=O)[O-])cc1OC	NR2F2 inh 69.6, GalR3 antagonist 102.7 | GalR3 antag conf 127.4 | CNG parental inactive | Gal4-VP16 ctr inactive | NR2F2 inh conf 67.2
O=C1/C(=C\c2ccccc2)CCC/C1=C/c1ccccc1	none
COc1ccc(OC)c(CCNC(=O)Cn2nc(C)c3c(C)n(-c4ccc(C)cc4)nc3c2=O)c1	NR2F2 inh 67, GalR3 antagonist 33 | GalR3 antag conf 98 | CNG parental inactive | Gal4-VP16 ctr inactive | NR2F2 inh conf 73
